# Legend:
# Assay in all cases: DAPPL (digital affinity profiling via proximity ligation, sequencing); 10 mM Tris-HCl pH 7.5, 50 mM NaCl, 1 mM DTT, 4% glycerol, room temperature, 30 min; GST-TFs on glutathione beads, 16-mer random dsDNA library, 0.1% formaldehyde crosslink after washing; high values mean tight binding
# FLI1 = target: T1, FLI1 (Homo sapiens, UniProt Q01543 1-452); details: protein: recombinant; tags: N-terminal GST; dsDNA, one strand shown
# T1 sequence: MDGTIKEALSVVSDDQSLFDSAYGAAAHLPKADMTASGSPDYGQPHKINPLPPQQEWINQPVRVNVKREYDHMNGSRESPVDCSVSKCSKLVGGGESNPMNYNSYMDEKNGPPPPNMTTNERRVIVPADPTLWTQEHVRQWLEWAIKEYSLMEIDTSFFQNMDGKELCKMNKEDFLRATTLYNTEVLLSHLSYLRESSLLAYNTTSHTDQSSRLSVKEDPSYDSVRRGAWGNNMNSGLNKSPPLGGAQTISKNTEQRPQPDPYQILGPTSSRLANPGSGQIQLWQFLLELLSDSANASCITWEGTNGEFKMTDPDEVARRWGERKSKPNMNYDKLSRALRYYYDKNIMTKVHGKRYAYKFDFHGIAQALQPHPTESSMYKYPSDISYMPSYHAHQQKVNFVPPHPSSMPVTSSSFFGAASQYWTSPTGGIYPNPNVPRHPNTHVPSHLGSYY
# Summary of the method: (§1)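 Human transcription factors fused to GST were expressed in yeast, captured on glutathione beads, given DNA barcodes and pooled with a GST-only negative control. Pools were incubated with 200 nmole of a 16-mer random double-stranded DNA library in Tris/NaCl/DTT/glycerol buffer at room temperature for 30 min. They were then washed, crosslinked with 0.1% formaldehyde, proximity-ligated (BsaI/T4 ligase, 1 h, 37 °C), PCR-amplified and sequenced on an Illumina NextSeq500. Binding signal is each 6-mer's read frequency for a factor divided by its frequency for the GST control.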
# ELK1 = target: T2, ELK1 (Homo sapiens, UniProt P19419 1-428); details: protein: recombinant; tags: N-terminal GST; dsDNA, one strand shown
# T2 sequence: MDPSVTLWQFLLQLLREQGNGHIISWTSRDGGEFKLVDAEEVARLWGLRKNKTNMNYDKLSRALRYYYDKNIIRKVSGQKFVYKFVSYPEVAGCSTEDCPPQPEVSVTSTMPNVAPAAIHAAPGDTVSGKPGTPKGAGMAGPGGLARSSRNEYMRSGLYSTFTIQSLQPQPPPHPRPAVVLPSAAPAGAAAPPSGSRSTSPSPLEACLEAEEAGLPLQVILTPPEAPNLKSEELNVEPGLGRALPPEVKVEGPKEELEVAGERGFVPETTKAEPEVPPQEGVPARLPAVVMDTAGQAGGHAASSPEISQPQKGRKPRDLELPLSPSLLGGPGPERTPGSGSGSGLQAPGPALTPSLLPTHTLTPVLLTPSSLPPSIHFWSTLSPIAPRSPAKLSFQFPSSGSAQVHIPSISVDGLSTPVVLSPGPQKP
# Summary of the method: as §1
# GABPA = target: T3, GABPA (Homo sapiens, UniProt Q06546 1-454); details: protein: recombinant; tags: N-terminal GST; dsDNA, one strand shown
# T3 sequence: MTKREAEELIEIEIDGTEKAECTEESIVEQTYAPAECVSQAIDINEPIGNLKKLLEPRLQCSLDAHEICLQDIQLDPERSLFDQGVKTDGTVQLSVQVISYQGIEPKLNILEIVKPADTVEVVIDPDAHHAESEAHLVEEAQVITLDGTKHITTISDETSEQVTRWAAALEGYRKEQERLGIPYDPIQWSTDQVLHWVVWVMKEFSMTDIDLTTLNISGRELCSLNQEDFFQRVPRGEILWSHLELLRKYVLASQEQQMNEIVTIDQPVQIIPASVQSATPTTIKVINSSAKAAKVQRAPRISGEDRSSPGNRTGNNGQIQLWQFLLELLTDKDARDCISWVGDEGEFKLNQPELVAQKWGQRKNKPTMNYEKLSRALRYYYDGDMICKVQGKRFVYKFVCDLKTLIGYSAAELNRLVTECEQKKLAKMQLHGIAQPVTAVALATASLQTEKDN
# Summary of the method: as §1
# ERG = target: T4, ERG (Homo sapiens, UniProt P11308 1-479); details: protein: recombinant; tags: N-terminal GST; dsDNA, one strand shown
# T4 sequence: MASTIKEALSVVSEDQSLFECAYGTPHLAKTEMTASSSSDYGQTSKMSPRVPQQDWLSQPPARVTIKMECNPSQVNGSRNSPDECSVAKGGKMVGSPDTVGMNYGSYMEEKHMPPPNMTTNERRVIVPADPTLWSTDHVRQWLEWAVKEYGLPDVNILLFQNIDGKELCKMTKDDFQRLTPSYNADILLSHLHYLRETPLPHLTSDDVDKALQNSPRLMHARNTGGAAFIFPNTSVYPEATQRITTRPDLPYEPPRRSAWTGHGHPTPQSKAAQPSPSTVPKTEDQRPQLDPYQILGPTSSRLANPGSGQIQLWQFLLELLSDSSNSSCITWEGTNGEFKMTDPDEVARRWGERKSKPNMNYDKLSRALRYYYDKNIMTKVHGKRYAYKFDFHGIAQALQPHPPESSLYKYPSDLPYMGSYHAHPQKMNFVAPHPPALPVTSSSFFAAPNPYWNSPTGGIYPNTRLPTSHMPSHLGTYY
# Summary of the method: as §1
# ELF1 = ELF1 (Homo sapiens, UniProt P32519 1-619); details: protein: recombinant; tags: N-terminal GST; dsDNA, one strand shown
# ELF1, sequence (P32519 whole entry): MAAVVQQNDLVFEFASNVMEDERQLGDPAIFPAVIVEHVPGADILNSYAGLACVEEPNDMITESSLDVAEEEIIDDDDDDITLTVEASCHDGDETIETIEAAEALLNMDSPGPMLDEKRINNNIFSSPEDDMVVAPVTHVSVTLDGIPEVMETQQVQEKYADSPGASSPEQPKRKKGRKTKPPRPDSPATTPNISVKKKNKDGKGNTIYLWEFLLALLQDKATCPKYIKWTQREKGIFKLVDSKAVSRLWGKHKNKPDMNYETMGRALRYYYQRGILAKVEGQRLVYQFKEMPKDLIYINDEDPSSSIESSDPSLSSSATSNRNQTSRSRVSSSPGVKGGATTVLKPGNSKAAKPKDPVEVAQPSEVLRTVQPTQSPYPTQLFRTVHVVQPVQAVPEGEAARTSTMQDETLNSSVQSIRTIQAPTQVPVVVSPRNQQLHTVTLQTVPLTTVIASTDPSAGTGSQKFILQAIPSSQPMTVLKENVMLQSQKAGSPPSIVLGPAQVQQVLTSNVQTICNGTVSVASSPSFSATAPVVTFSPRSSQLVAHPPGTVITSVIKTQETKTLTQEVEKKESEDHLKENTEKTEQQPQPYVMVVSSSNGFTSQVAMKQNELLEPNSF
# Summary of the method: as §1
# EHF = target: T5, EHF (Homo sapiens, UniProt Q9NZC4 1-300); details: protein: recombinant; tags: N-terminal GST; dsDNA, one strand shown
# T5 sequence: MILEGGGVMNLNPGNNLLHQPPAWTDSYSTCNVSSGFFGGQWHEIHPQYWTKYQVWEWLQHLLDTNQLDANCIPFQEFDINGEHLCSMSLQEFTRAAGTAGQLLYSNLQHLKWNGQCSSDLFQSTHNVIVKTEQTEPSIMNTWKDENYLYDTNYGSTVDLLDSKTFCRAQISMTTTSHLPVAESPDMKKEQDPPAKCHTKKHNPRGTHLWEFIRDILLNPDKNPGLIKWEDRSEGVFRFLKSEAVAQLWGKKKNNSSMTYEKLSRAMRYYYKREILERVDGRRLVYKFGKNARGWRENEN
# Summary of the method: as §1
# SPI1 = SPI1 (Homo sapiens, UniProt P17947 1-270); details: protein: recombinant; tags: N-terminal GST; dsDNA, one strand shown
# Summary of the method: as §1
# SPIB = SPIB (Homo sapiens, UniProt Q01892 1-262); details: protein: recombinant; tags: N-terminal GST; dsDNA, one strand shown
# SPIB, sequence (Q01892 whole entry): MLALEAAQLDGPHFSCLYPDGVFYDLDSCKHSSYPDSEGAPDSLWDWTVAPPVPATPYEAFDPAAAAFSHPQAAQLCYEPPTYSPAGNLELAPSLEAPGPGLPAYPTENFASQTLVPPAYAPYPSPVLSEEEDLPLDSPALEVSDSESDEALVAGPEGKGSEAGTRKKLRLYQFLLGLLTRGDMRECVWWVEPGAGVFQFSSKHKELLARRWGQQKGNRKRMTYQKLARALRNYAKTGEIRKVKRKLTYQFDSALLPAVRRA
# Summary of the method: as §1
# ELK3 = target: T6, ELK3 (Homo sapiens, UniProt P41970 1-407); details: protein: recombinant; tags: N-terminal GST; dsDNA, one strand shown
# T6 sequence: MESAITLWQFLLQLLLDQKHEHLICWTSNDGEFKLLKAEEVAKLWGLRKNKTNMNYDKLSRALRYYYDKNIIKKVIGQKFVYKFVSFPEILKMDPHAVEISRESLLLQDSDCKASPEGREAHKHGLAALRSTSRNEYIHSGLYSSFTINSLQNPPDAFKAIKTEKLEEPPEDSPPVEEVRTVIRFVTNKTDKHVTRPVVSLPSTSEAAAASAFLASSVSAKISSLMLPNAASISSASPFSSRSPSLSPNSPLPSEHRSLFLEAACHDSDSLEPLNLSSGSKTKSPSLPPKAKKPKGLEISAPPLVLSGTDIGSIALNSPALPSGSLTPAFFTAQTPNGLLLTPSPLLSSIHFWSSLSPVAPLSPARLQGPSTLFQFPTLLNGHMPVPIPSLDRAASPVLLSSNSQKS
# Summary of the method: as §1
# FEV = target: T7, FEV (Homo sapiens, UniProt Q99581 1-238); details: protein: recombinant; tags: N-terminal GST; dsDNA, one strand shown
# T7 sequence: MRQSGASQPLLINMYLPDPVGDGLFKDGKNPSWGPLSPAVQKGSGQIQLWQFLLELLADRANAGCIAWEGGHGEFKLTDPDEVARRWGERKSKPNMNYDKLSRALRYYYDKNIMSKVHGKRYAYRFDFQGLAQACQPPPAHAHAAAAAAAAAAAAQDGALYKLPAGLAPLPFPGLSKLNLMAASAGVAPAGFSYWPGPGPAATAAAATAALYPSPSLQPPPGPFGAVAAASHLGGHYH
# Summary of the method: as §1
# ETV5 = ETV5 (Homo sapiens, UniProt P41161 1-510); details: protein: recombinant; tags: N-terminal GST; dsDNA, one strand shown
# ETV5, sequence (P41161 whole entry): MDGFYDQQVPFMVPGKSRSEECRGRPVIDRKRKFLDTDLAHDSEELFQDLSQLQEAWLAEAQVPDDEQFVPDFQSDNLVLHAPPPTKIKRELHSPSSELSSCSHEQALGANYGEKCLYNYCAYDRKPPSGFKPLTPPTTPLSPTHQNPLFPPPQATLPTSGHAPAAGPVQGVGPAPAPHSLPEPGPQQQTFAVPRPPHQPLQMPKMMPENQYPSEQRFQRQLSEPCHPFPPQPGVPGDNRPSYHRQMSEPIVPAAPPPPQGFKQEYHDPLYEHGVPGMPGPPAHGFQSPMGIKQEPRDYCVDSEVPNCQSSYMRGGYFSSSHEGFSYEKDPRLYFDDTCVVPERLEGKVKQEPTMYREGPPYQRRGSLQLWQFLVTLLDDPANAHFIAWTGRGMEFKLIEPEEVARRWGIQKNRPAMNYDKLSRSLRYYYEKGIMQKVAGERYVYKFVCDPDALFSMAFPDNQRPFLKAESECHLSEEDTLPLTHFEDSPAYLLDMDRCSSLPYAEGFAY
# Summary of the method: as §1
# HSF1 = HSF1 (Homo sapiens, UniProt Q00613 1-529); details: protein: recombinant; tags: N-terminal GST; chain copies: 3; dsDNA, one strand shown
# HSF1, sequence (Q00613 whole entry): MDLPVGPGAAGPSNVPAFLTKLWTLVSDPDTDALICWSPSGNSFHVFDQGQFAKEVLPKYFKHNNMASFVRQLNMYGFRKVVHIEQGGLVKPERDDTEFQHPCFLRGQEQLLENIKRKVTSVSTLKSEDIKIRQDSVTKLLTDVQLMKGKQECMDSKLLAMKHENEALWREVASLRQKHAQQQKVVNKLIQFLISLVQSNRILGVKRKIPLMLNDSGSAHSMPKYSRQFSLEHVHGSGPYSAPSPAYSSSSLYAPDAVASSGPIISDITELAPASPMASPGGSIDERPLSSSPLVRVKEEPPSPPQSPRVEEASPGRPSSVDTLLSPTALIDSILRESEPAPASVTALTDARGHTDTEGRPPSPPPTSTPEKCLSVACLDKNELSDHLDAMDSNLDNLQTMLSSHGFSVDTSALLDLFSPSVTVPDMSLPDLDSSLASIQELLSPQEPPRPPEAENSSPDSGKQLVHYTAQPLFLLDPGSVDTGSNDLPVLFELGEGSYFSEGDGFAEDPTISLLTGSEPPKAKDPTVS
# Summary of the method: as §1
# SPIC = target: T8, SPIC (Homo sapiens, UniProt Q8N5J4 1-248); details: protein: recombinant; tags: N-terminal GST; dsDNA, one strand shown
# T8 sequence: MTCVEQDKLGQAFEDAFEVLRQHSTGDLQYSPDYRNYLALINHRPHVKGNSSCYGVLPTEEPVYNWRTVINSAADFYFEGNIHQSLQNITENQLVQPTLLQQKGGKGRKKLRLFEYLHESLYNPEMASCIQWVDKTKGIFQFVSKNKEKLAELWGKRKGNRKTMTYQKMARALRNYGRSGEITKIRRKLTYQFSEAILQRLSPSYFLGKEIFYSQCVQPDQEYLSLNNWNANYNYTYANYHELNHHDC
# Summary of the method: as §1
# ELF4 = ELF4 (Homo sapiens, UniProt Q99607 1-663); details: protein: recombinant; tags: N-terminal GST; dsDNA, one strand shown
# ELF4, sequence (Q99607 whole entry): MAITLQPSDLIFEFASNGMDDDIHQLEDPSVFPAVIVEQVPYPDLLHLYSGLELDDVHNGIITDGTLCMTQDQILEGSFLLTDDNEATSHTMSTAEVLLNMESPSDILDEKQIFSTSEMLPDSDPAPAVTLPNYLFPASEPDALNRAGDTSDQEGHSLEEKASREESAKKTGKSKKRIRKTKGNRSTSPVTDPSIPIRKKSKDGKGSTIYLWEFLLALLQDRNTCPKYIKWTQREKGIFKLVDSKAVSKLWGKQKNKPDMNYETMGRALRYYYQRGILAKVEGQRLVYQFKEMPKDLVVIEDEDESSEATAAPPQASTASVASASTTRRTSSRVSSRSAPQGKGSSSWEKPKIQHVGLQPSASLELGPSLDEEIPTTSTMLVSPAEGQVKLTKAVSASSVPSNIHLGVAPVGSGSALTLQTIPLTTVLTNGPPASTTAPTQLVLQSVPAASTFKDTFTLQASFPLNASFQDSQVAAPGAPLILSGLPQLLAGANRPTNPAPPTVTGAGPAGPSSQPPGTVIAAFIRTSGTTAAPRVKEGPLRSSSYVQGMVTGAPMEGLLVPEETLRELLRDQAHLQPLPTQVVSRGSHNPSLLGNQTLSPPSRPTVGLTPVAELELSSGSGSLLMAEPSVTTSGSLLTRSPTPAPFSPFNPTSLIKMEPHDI
# Summary of the method: as §1
# ELK4 = target: T9, ELK4 (Homo sapiens, UniProt P28324-2 1-405); details: protein: recombinant; tags: N-terminal GST; dsDNA, one strand shown
# T9 sequence: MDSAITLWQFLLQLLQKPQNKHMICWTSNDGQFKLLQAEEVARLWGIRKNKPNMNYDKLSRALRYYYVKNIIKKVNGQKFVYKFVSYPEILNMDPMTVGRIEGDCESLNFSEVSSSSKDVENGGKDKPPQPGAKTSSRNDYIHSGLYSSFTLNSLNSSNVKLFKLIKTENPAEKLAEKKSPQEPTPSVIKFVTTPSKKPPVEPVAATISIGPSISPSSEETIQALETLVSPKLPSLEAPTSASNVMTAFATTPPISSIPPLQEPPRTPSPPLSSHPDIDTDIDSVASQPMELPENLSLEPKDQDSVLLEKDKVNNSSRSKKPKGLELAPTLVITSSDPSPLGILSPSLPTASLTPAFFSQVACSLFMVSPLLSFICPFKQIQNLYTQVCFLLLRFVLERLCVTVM
# Summary of the method: as §1
# ETV2 = target: T10, ETV2 (Homo sapiens, UniProt O00321 1-342); details: protein: recombinant; tags: N-terminal GST; dsDNA, one strand shown
# T10 sequence: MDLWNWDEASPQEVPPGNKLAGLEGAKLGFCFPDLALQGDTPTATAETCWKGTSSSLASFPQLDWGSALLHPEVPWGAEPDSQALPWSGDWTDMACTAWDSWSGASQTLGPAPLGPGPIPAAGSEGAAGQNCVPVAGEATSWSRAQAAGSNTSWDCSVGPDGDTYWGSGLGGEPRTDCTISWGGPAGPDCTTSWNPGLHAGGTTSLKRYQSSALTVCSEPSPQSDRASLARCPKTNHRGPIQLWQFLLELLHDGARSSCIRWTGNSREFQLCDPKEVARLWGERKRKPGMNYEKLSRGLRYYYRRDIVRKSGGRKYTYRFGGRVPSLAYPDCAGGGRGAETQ
# Summary of the method: as §1
# ELF3 = target: T11, ELF3 (Homo sapiens, UniProt P78545 1-371); details: protein: recombinant; tags: N-terminal GST; dsDNA, one strand shown
# T11 sequence: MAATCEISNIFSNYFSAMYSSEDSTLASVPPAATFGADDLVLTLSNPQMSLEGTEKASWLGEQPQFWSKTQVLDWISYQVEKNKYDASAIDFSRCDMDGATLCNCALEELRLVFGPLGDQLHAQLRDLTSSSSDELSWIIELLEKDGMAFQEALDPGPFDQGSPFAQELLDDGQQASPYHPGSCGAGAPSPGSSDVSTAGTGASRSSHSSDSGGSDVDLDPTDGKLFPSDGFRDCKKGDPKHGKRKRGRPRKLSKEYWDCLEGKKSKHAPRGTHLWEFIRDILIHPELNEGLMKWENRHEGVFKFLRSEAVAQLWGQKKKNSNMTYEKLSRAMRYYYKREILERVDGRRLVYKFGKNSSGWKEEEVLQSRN
# Summary of the method: as §1
# CRX = CRX (Homo sapiens, UniProt O43186 1-299); details: protein: recombinant; tags: N-terminal GST; dsDNA, one strand shown
# CRX, sequence (O43186 whole entry): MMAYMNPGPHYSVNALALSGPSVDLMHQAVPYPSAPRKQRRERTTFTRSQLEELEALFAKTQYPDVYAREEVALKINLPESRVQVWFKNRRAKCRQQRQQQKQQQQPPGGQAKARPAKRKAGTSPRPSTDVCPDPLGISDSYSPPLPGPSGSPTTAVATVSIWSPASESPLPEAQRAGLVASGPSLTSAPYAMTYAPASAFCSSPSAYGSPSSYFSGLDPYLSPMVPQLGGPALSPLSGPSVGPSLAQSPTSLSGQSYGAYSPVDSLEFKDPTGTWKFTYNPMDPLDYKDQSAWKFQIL
# Summary of the method: as §1
# ETV1 = ETV1 (Homo sapiens, UniProt P50549 1-477); details: protein: recombinant; tags: N-terminal GST; dsDNA, one strand shown
# ETV1, sequence (P50549 whole entry): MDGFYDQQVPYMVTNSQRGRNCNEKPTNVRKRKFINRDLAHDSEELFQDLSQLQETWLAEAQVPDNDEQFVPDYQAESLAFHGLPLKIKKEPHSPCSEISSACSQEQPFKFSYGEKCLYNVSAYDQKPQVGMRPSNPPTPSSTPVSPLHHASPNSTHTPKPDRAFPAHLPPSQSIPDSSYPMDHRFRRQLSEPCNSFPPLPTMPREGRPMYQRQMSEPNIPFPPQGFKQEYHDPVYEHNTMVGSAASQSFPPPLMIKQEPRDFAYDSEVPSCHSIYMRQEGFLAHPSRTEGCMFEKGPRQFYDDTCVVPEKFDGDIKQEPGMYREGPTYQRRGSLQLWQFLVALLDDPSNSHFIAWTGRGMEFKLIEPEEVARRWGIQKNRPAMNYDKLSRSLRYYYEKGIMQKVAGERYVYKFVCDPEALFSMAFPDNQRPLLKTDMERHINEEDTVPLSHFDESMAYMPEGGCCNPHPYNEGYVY
# Summary of the method: as §1
sequence,measurement,setting,value
TTATGA,binding signal,FLI1,"1.15 fold enrichment (6-mer frequency, TF over GST control)"
same,binding signal,ELK1,"1.15 fold enrichment (6-mer frequency, TF over GST control)"
same,binding signal,GABPA,"1.22 fold enrichment (6-mer frequency, TF over GST control)"
same,binding signal,ERG,"1.08 fold enrichment (6-mer frequency, TF over GST control)"
same,binding signal,ELF1,"1.19 fold enrichment (6-mer frequency, TF over GST control)"
same,binding signal,EHF,"1.16 fold enrichment (6-mer frequency, TF over GST control)"
same,binding signal,SPI1,"1.15 fold enrichment (6-mer frequency, TF over GST control)"
same,binding signal,SPIB,"1.14 fold enrichment (6-mer frequency, TF over GST control)"
same,binding signal,ELK3,"1.22 fold enrichment (6-mer frequency, TF over GST control)"
same,binding signal,FEV,"1.07 fold enrichment (6-mer frequency, TF over GST control)"
same,binding signal,ETV5,"1.16 fold enrichment (6-mer frequency, TF over GST control)"
same,binding signal,HSF1,"1.45 fold enrichment (6-mer frequency, TF over GST control)"
same,binding signal,SPIC,"1.26 fold enrichment (6-mer frequency, TF over GST control)"
same,binding signal,ELF4,"1.05 fold enrichment (6-mer frequency, TF over GST control)"
same,binding signal,ELK4,"1.07 fold enrichment (6-mer frequency, TF over GST control)"
same,binding signal,ETV2,"1.09 fold enrichment (6-mer frequency, TF over GST control)"
same,binding signal,ELF3,"1.31 fold enrichment (6-mer frequency, TF over GST control)"
same,binding signal,CRX,"1.99 fold enrichment (6-mer frequency, TF over GST control)"
same,binding signal,ETV1,"1.17 fold enrichment (6-mer frequency, TF over GST control)"

# Source: publication PMC7862700, “An all-to-all approach to the identification of sequence-specific readers for epigenetic DNA modifications on cytosine”
